High-throughput results from PubChem.
Compounds with a hit are over-represented: about 28% of the library has one in this group of screens.
PLK1 inh = inhibitors of human PLK1 kinase; recombinant PLK1 kinase, TR-FRET peptide phosphorylation; P53350; inhibition, % at 10 µM; hit rate 0.53% among 97,000;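 active means inhibition of 50% or more in the single-concentration screen; inactive means inhibition below 50%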;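 further: 0% = DMSO max control and 100% = H-89 dihydrochloride min control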
CYP2C9 inh = human CYP2C9 inhibition; hit rate 20% among 96,000; AID 777; CYP2C9 Supersomes, luciferin-H conversion, luminescence; inhibition, % at 5 µM; P11712;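 active means blocking of liver enzyme CYP2C9 beyond about 50% at 5 µM, limit read from the data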
CYP2C19 inh = inhibitors of human CYP2C19 | AID 778 | P33261 | hit rate 21% among 96,000 | inhibition, % at 5 µM | CYP2C19 Supersomes, luciferin-H EGE luminescence, 30 min;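 active means CYP2C19 inhibition above a set limit at 5 µM in the primary screen, cut at about 50% in these data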;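 further: plate controls were negative control wells for no effect and 2.5 mM tranylcypromine positive control for full effect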
Target sequence (P33261 whole entry, looked up): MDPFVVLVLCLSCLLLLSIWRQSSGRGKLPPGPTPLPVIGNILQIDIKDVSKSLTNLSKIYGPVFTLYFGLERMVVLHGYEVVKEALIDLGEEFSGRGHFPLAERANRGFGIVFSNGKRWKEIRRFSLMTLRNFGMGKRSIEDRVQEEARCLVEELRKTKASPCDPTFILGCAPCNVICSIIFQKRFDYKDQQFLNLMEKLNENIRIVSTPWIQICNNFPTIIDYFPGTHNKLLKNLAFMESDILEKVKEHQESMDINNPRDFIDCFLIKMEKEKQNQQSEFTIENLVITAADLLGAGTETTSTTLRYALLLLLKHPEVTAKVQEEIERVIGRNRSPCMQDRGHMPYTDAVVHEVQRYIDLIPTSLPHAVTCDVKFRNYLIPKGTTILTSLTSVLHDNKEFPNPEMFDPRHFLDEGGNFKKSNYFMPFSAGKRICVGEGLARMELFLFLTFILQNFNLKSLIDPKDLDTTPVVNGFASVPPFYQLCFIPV
CYP2C19 activ = cytochrome P450 2C19 (human) activation | P33261 | recombinant CYP2C19, luciferin-H EGE luminescence; active compounds read high; 0 = fully inhibited enzyme, 1 = untreated enzyme | activation factor at 5 µM | 96,000 tested, under 10 active | AID 1025;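 active means activation factor of at least 2 at 5 µM in the primary screen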;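 further: 0 = wells with 2.5 mM tranylcypromine and 1 = vehicle-only wells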
Plk1 PBD FP = Plk1 (human) PBD binding inhibition; Plk1 PBD phosphopeptide binding, fluorescence polarization; hit rate 0.13% among 97,000; P53350; inhibition, %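 (tested at about 20 µM)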; in the data active means inhibition above about 34%, passing the limit was not always enough
CYP2C9 activ = activators of human CYP2C9. P11712. recombinant CYP2C9, luciferin-H conversion, luminescence; active compounds read high; factor 1 = untreated enzyme, 0 = blocked. activation factor at 5 µM. hit rate 1.4% among 96,000;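 active means activation factor of 2 or more for CYP2C9 at a 5 µM dose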;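 further: 0 = sulfaphenazole-blocked wells and 1 = vehicle-only wells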
PLK1 inh conf = confirmation of human PLK1 kinase inhibitors | shares compounds with PLK1 inh | recombinant PLK1 kinase, TR-FRET peptide phosphorylation | inhibition, % at 10 µM | hit rate 20% among 210;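 active means inhibition at or above 50% in each of two repeat confirmation tests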;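 further: 0% = DMSO max control and 100% = H-89 kinase-blocked min control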
TR-FRET interf = Plk1 assay compound interference counter-screen hit; 210 tested, under 10 active; Plk1 TR-FRET assay interference, compound added post-reaction; AID 756; inhibition (interference), % at 10 µM; shares compounds with PLK1 inh;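 active means both duplicate runs show 50% or greater inhibition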;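 further: 0% = DMSO max control and 100% = H-89 min control inhibited reaction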
Redox H2O2 DR = generates H2O2 by redox cycling, flagging false Plk1 PBD hits | AID 876 | redox cycling H2O2 generation, DTT, counter-screen | 120 tested, under 10 active | EC50, µM | shares compounds with Plk1 PBD FP; call rule not given here
Numbers without * were called inactive; x = no result shown.

SMILES	PLK1 inh	CYP2C9 inh	CYP2C19 inh	CYP2C19 activ	Plk1 PBD FP	CYP2C9 activ	others
CC(=NCCCN1CCOCC1)c1c(O)n(-c2ccccc2C)c(=O)[nH]c1=O	-4.3	5.0	3.3	1	-12.0	0.9
CC(C)c1ccc(N2C(=O)NC(=O)/C(=C\c3cnc(-c4ccccc4)nc3)C2=O)cc1	-7.8	23.8	28.1	0.7	-2.9	0.8
O=P(O)(O)COc1ccccc1O	-3.3	3.3	0.6	1	2.5	1
Cc1ccc(-n2c(O)c(C=NCCN3CCOCC3)c(=O)[nH]c2=O)cc1	-34.5	21.7	13.8	0.9	44.1*	0.8	Redox H2O2 DR=>50
COc1ccc(OC)c(C2=NOC(C(=O)N3CCC4(CC3)OCCO4)C2)c1 (stereo unspecified)	-1.0	-83.9	41.9	0.6	2.7	1.8
O=C(Cc1ccccc1)N1CCN(C/C=C/c2ccccc2)CC1	-5.7	40.7	28.4	0.7	-3.2	0.6
O=C(c1ccccc1F)c1cn(Cc2ccccc2)c2ccccc12	-9.2	2.5	60.4*	0.4	-16.2	1
CN(C)C(=O)Oc1ccc(-c2nnco2)cc1	77.9*	-7.9	4.7	1	-7.9	1.1	PLK1 inh conf=-11.2;TR-FRET interf=-58.3
O=C(c1ccccc1)c1cn(CC(=O)N2CCCC2)c2ccccc12	-25.4	12.0	10.4	0.9	8.7	0.9
C=CCn1c(O)c(C(CC)=Nc2ccc(N(CC)CC)cc2)c(=O)[nH]c1=O	-10.8	2.3	-6.2	1.1	-13.8	1
COP(=O)(OC)C1(Nc2ccc(C)cc2)CCCCC1	-1.4	33.3	83.0*	0.2	-3.6	0.7
CCOC(=O)N(C)c1ccc(C(O)(C(=O)OCC)C(F)(F)F)cc1 (stereo unspecified)	-7.7	69.6*	61.4*	0.4	6.2	0.3
Cc1onc(-c2ccccc2)c1C(=O)N1CCC2(CC1)OCCO2	-3.5	-2.8	46.5	0.5	8.1	1
O=c1c2ccccc2nc(-c2ccco2)n1-c1cccnc1	-12.6	5.4	10.6	0.9	-5.8	0.9
CC(C)OCCCNC(=O)c1c(N)n(CC2CCCO2)c2nc3ccccc3nc12 (stereo unspecified)	-12.7	84.9*	66.6*	0.3	-0.9	0.2
CC(C)OC(=O)C1C(=O)NC2(C)CC1c1ccccc1O2 (stereo unspecified)	-13.5	12.6	60.5*	0.4	7.6	0.9
O=C(C1CCN(c2nc3ccc(Br)cc3s2)CC1)N1CCC2(CC1)OCCO2	-5.0	16.6	6.9	0.9	-16.9	0.8
CCN(CC)C(=O)c1ccc(NC(=O)c2cccc(F)c2)cc1	-15.3	-20.4	3.7	1	-6.7	1.2
CCOP(=O)(C(NC(=O)c1ccccc1Cl)=C(Cl)Cl)c1ccccc1 (stereo unspecified)	-8.3	57.0*	77.4*	0.2	-6.4	0.4
CCOc1cc(/C=C2/C(=O)NC(=O)N(c3ccc(CC)cc3)C2=O)ccc1OC(=O)c1cccs1	-14.2	18.7	58.7*	0.4	2.0	0.8
O=P(NS(=O)(=O)c1ccc(Br)cc1)(Oc1ccccc1)Oc1ccccc1	-13.0	98.1*	42.0	0.6	-23.7	0
CCCCn1c(O)c(C(C)=NCCc2ccccc2)c(=O)[nH]c1=O	29.4	69.4*	38.1	0.6	-14.2	0.3
CC(C)C(=O)N1CCN(CCN=Cc2c(O)n(C)c(=O)n(C)c2=O)CC1	-9.6	4.3	0.2	1	-33.1	1
CCOC(=O)c1nc2ccccc2c(=O)n1-c1ccc(C)cc1	-8.4	55.0*	45.9	0.5	-19.0	0.4
C=CCn1c(O)c(C(CC)=NC(C)c2ccccc2)c(=O)[nH]c1=O (stereo unspecified)	-4.8	63.0*	65.7*	0.3	-12.8	0.4
O=c1c2ccccc2nc(CSc2ncnc3nc[nH]c23)n1-c1ccc(Cl)c(Cl)c1	-9.9	43.5	27.6	0.7	9.4	0.6
CCOC(=O)C(O)(c1ccc(N(CC)C(=O)OC)cc1)C(F)(F)F (stereo unspecified)	-5.7	68.8*	63.9*	0.4	-9.3	0.3
O=C(c1ccc2nc3ccc(Cl)cc3c(=O)n2c1)N1CCC2(CC1)OCCO2	-22.7	x	x	x	-0.5	x
Cc1ccc(NC(=O)CN2C(=O)CN=C(c3ccccc3)c3cc(Cl)ccc32)cc1	4.7	79.8*	90.3*	0.1	17.1	0.2
CC(=O)c1cccc(NC2=NCC(C)S2)c1 (stereo unspecified)	-14.4	8.9	35.7	0.6	-9.8	0.9
